PME-1 primary – PME-1 inhibitors via competitive probe labeling, primary screen, biochemical, fluorescence polarization, FP-Rh probe, HTS. 320,000 tested, 0.53% active. recombinant PME-1. Protein phosphatase methylesterase 1 (Homo sapiens), Q9Y570. inhibition, % at 5.9 µM. AID 2130, 2009;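 active means inhibition above the campaign mean of all compounds plus 3 SD, cut at about 26% in these data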;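 further: competitive labeling of PME-1 active site by serine hydrolase directed probe; 0% = PME-1 with DMSO and 100% = wells lacking PME-1 enzyme; inhibitors block probe labeling so polarization falls and inhibition rises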
LYPLA1 counter – LYPLA1 inhibitors, primary screen, counter-screen for PME1 inhibitor project, biochemical, fluorescence polarization, FP-Rh probe ABPP. Acyl-protein thioesterase 1 (Homo sapiens), O75608. AID 2174, 2009. inhibition, % at 5.9 µM. 320,000 tested, 0.16% active. recombinant LYPLA1;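 active means inhibition above the mean of all tested compounds plus 3 SD, set per campaign, cut at about 14% in these data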;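 further: inhibitors block serine hydrolase probe labeling of LYPLA1 so polarization falls; 0% = enzyme with DMSO and 100% = wells lacking LYPLA1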
Fam108B counter – mouse Fam108B serine hydrolase inhibitors, primary screen, counter-screen for RBBP9 inhibitor project, biochemical, fluorescence polarization; recombinant Fam108B, FP-Rh probe fluorescence polarization; inhibition, % at 9.51 µM; 300,000 tested, 0.33% active;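 active means inhibition above the screen mean inhibition plus 3 SD, computed separately per campaign, cut at about 18% in these data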;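 further: inhibitors lower polarization as less probe binds the enzyme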
LYPLA2 inh – LYPLA2 inhibitors, primary screen, counter-screen for PME1 inhibitor project, biochemical, fluorescence polarization, FP-Rh probe ABPP; Acyl-protein thioesterase 2 (Homo sapiens), O95372; recombinant LYPLA2; inhibition, % at 5.9 µM; 320,000 tested, 0.38% active;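 active means inhibition above the screen-wide mean plus 3 SD, limit set per campaign, cut at about 26% in these data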;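 further: 0% = LYPLA2 with DMSO and 100% = wells lacking LYPLA2 enzyme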
PREPL inh – PREPL enzyme inhibitors, primary screen, biochemical, fluorescence polarization; 320,000 tested, 0.68% active; recombinant PREPL, fluorescence polarization activity-based probe; inhibition, % at 5.96 µM; AID 2751, 2010; Prolyl endopeptidase-like (Homo sapiens), Q4J6C6; in the data active means inhibition above about 43%;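 further: 0% = enzyme with DMSO and 100% = wells lacking enzyme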
Target sequence (Q4J6C6 whole entry, looked up): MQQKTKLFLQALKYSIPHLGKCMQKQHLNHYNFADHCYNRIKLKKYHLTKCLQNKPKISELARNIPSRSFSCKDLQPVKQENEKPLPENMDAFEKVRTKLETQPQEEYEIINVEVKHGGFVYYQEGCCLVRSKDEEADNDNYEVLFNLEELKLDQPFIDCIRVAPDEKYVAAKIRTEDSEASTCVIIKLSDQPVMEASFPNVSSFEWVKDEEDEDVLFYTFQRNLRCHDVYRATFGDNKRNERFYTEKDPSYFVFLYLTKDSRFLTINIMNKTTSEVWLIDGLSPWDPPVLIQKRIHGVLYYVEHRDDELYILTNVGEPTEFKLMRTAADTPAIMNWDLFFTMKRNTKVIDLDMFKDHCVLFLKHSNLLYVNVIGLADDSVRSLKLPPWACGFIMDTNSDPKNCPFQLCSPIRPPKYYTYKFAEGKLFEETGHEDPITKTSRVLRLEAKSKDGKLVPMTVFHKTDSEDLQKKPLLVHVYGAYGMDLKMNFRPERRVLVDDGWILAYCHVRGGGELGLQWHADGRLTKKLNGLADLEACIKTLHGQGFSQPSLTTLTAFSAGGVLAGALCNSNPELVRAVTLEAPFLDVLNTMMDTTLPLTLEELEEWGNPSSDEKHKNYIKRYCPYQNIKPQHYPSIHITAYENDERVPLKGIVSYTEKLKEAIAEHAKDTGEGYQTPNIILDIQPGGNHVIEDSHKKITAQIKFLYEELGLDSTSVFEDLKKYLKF
GSTO1 counter – inhibitors of recombinant GSTO1, primary screen, counter-screen for RBBP9 inhibitor project, biochemical, fluorescence polarization | activity-based probe fluorescence polarization | Glutathione S-transferase omega-1 (Homo sapiens), P78417 | inhibition, % at 5.96 µM | 300,000 tested, 1.1% active;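 active means inhibition above the campaign mean inhibition plus 3 SD, cut at about 35% in these data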;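 further: 0% = GSTO1-1 with DMSO and 100% = wells lacking GSTO1-1 enzyme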
* marks the source's active call; other numbers are inactive results; · = no result shown. This is a sample that favours compounds with a hit; in the whole collection about 1.9% have one here.

SMILES | PME-1 primary | LYPLA1 counter | Fam108B counter | LYPLA2 inh | PREPL inh | GSTO1 counter
O=[N+]([O-])c1ccc(/C=N/n2c(CO)nc3ccccc32)s1 | 6.8 | 2.5 | 4.0 | 3.7 | 17.7 | 37.0*
Cc1nc2ccccc2n1/N=C/c1ccc([N+](=O)[O-])s1 | 6.6 | -1.2 | -9.0 | -4.5 | 6.7 | 46.6*
Nc1nnc(/C=C/c2ccccc2Cl)s1 | 1.1 | -0.5 | -3.6 | 2.5 | -2.2 | -10.6
O=C(CN1CCCc2ccccc21)Nc1cc(S(=O)(=O)N2CCCC2)ccc1Cl | 72.9* | -0.7 | · | -1.4 | 12.5 | ·
CN(C)C(=O)c1ccc(-c2nnc(NCc3ccccc3)c3ccccc23)cc1 | 36.6* | 4.2 | -0.8 | 7.8 | -4.4 | 1.8
O=C(O)CCCCCN1C(=O)C(O)=C(C(=O)/C=C/c2ccccc2)C1c1ccccc1[N+](=O)[O-] (stereo not given) | 4.7 | -1.9 | 1.6 | -1.2 | 0.3 | 5.3
CC(=O)c1cc2c(O)c(O)ccc2o1 | -2.7 | -3.9 | -3.4 | -3.7 | -2.1 | 37.0*
O=C(CCN1C(=O)C2CC=CCC2C1=O)Nc1cc(C(F)(F)F)ccc1N1CCCC1 (stereo not given) | -2.0 | 0.7 | -3.4 | 1.5 | 6.5 | 35.7*
C#CCOCCOCCOCCNc1nc(N2CCOCC2)nc(N2CCN(C(=O)[C@H](Cc3cc4ccccc4[nH]3)n3cc([C@@H](N)Cc4ccc(O)cc4)nn3)CC2)n1 | -1.2 | -0.2 | -0.8 | 2.4 | 20.6 | 0.7
CCOC(=O)c1c(C)n(CC)c2ccc(OC(=O)c3ccc([N+](=O)[O-])cc3)cc12 | -6.6 | 1.1 | -1.5 | -5.7 | 48.5* | -4.0
COc1ccc(Cl)cc1NS(=O)(=O)c1cccc(C(=O)N2CC(C)OC(C)C2)c1 (stereo not given) | 8.0 | 2.3 | · | 4.3 | 4.8 | ·
O=C1COc2ccc(S(=O)(=O)NCc3ccccc3)cc2N1 | 4.0 | 3.9 | -4.9 | 2.2 | 4.9 | 35.6*
C#CCOCCOCCOCCNc1nc(N2CCN(C(=O)[C@H]([C@@H](C)CC)n3cc([C@@H](N)CO)nn3)CC2)nc(N2CCN(C(=O)[C@H](Cc3cc4ccccc4[nH]3)n3cc([C@@H](N)Cc4ccc(O)cc4)nn3)CC2)n1 | -6.4 | -3.9 | 1.9 | 2.0 | 48.8* | 10.2
CCOC(=O)C1(C)C=C(Nc2ccc(O)cc2)C(=O)N1c1ccc(O)cc1 (stereo not given) | 13.5 | 4.6 | 1.7 | 16.1 | 29.4 | 89.2*
CC(C)CC(NS(=O)(=O)c1cc(C(=O)O)ccc1Cl)C(=O)O (stereo not given) | 8.3 | 1.7 | 0.0 | -2.7 | -3.5 | 8.5
O=C(NCCc1ccccc1)c1ccc(=O)oc1 | -5.6 | 2.7 | -5.9 | -3.5 | 6.0 | -3.5
Nc1c(C(=O)Nc2ccccc2F)sc2nc(-c3ccco3)ccc12 | 36.5* | -10.5 | 3.4 | -10.9 | 16.0 | -4.0
O=C(NNC(=O)c1ccccc1F)c1cccc(-n2cccc2)c1 | -4.5 | -1.9 | 1.6 | -4.5 | 4.5 | 36.3*
CC(Sc1nnc(Cc2ccccc2)o1)C(=O)Nc1ccccc1[N+](=O)[O-] (stereo not given) | 2.9 | 2.4 | · | 9.8 | 13.5 | ·
O=C(Nc1ccc(N2CCOCC2)cc1)Nc1ccc(Cl)c(Cl)c1 | 28.1* | -7.0 | 14.0 | 4.8 | 36.6 | 1.1
COc1ccc(NC(=O)c2cc3n(n2)C(C(F)(F)F)CC(c2ccc4c(c2)OCO4)N3)cc1OC (stereo not given) | 6.0 | 0.8 | -0.4 | 18.5 | 46.2* | 0.3
O=C(C1CCN(S(=O)(=O)c2cccc3cccnc23)CC1)N1CCn2c1nc1ccccc12 | 28.1* | 1.8 | 0.6 | -4.9 | 4.8 | 3.9
Nc1ccc(N(CCO)CCO)cc1 | 11.0 | -0.7 | 5.8 | -3.4 | 16.4 | 64.6*
CC(C)(OC(=O)c1ccc(F)cc1)c1cc2ccccc2c(=O)o1 | -1.3 | -1.8 | · | 2.1 | -0.8 | ·
Brc1ccc(-c2ccc(C3Nc4cccc5cccc(c45)N3)o2)cc1 | 41.3* | -13.9 | · | -5.2 | 16.3 | ·
SMILES | PME-1 primary | LYPLA1 counter | Fam108B counter | LYPLA2 inh | PREPL inh | GSTO1 counter
COc1cccc(CNC(=O)c2ccc(NC(=O)CC3SC(N4CCCC4)=NC3=O)cc2)c1 (stereo not given) | -3.9 | -3.0 | · | 22.0 | -3.8 | ·
CN(C)CCCNc1nc2sc3c(c2c(=O)n1CCc1ccccc1)CCCCC3 | 7.5 | 0.7 | 4.7 | -3.7 | 67.6* | 3.0
Cc1cc(C)cc(C(=O)NCC(=O)OC(C)C(=O)N(C)c2ccccc2)c1 (stereo not given) | 1.1 | -0.8 | -3.4 | -0.4 | 6.9 | -3.7
Brc1cc2c(cc1Br)OCCOCCOCCO2 | 0.8 | 2.3 | 0.1 | 3.8 | -17.0 | 37.1*
CC(C)[C@H](N)c1cn([C@@H](CC(N)=O)C(=O)N2CCNCC2)nn1 | 5.3 | -1.9 | -2.1 | 4.9 | 8.3 | 6.0
Cc1ccc(C(=O)NCCS(=O)(=O)N2CCN(c3ccccc3F)CC2)cc1[N+](=O)[O-] | 10.6 | 0.3 | -2.3 | 20.5 | 6.9 | 1.1
CC1=NN(c2ccccc2)C(=O)/C1=C\C=C1/N(C)c2ccccc2C1(C)C | 3.0 | -5.1 | -1.0 | -4.5 | 31.6 | 72.0*
Cc1ccc(NC(=O)C2CCN(c3ncnc4c3nc3n4CCCCC3)CC2)nc1 | -0.7 | 1.6 | 4.7 | -2.1 | 4.5 | 7.3
CCOC(=O)N1CCN(C(=O)c2ccc3nc(SCc4ccc(F)cc4)n(C)c3c2)CC1 | -4.3 | -27.9 | 1.1 | 28.2* | 36.9 | -18.7
Cc1nnc(SCC(=O)NNC(=O)COc2ccc(Br)cc2)n1C | 2.0 | -4.9 | · | 0.4 | 4.0 | ·
COc1cc(C(=O)Nc2c(C(=O)O)[nH]c3ccc(Br)cc23)cc(OC)c1OC | 31.2* | 12.1 | 9.1 | 0.2 | 18.4 | 2.0
O=C(CSc1ccsc1[N+](=O)[O-])N1CCN(c2ccccc2)CC1 | 7.2 | 1.8 | 0.0 | 5.3 | 40.6 | 18.4
CCc1cc(SC#N)cc(CC)c1NC(=O)CCl | -2.1 | 3.1 | 6.8 | 2.1 | -5.3 | 71.1*
CC(CC(=O)NC1CCCC1)c1ccccc1 (stereo not given) | -4.5 | -0.2 | -1.6 | -3.1 | 11.2 | -3.3
COc1ccc(-c2nc3ccccn3c2NC2CCCCC2)cc1SC1CCCCC1 | 2.2 | -5.6 | 5.0 | -9.9 | 12.6 | 1.7
Cc1cc(C)c(NC(=O)CNC(=O)COC(=O)Cc2ccccc2C)c(C)c1 | 9.5 | 1.9 | · | -1.3 | -5.5 | ·
COc1ccc(CC(=O)Nc2nnc(SCC(=O)NCc3ccco3)s2)cc1OC | 3.5 | 1.0 | 3.2 | 3.2 | -12.5 | 2.1
c1ccc(CNc2nc(-c3ccccc3)nc3ccccc23)cc1 | -20.8 | -16.9 | -13.3 | -28.8 | -7.6 | 2.1
Cc1cccc(C)c1NC(=O)COC(=O)c1c2c(nc3ccccc13)/C(=C\c1ccc3c(c1)OCO3)CCC2 | -13.2 | -10.5 | -15.8 | -14.1 | 70.7* | -9.2
Cc1c2ccccc2cc[n+]1CCCS(=O)(=O)[O-] | -4.5 | -1.9 | -0.8 | -4.8 | -5.3 | 0.9
Cc1ccc(-c2csc3ncnc(SCC(=O)NCC4CCCO4)c23)cc1 (stereo not given) | -1.0 | -0.6 | · | 2.2 | 9.2 | ·

Screening results deposited in PubChem BioAssay by The Scripps Research Institute Molecular Screening Center.
